Source: PubChem BioAssay (National Center for Advancing Translational Sciences (NCATS))
Compounds with a hit are over-represented: about 2.1% of the library has one in this group of screens.
aSyn rescue – qHTS of alpha-syn Inhibitors. Yeast expressing alpha-synuclein, growth rescue, BacTiter-Glo, 24 h. Potency, µM (series often up to 46.1 µM), for the others: top-dose growth rescue (activation), hits mostly activators. hit rate 0.14% among 370,000. AID 652106, 2013; also: % of control where 0% means no effect; nearly all actives have a fitted effect of over 65% in size
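Readout is rescue of growth in alpha-synuclein-expressing yeast, so inhibitors of toxicity appear as activators. Growth after 24 hr at 30 deg C in galactose medium is quantified by luminescence.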
FUS yeast rescue – qHTS for Suppressors of FUS Proteinopathy: Primary screen using FUS-linked yeast assay | S. cerevisiae FUS-expressing, growth rescue, OD600, 24 h | Potency, µM (titrated, usually from 76.6 µM), actives largely listed as activators | hit rate 0.24% among 390,000;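 also: plate controls were DMSO vehicle for no effect and reference control for full effect; nearly all actives have a fitted effect of over 55% in size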
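FUS-expressing yeast, raffinose-pregrown, induced in 2% galactose minimal medium at OD 0.005; compounds in a dilution series, 24hr at 30C. Growth restoration read as absorbance at 600 nm. CP55940 positive control, DMSO negative.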
Abeta yeast res – qHTS for compounds that reverse cellular toxicity of Amyloid beta (A-beta) peptide in yeast: Primary Screen; hit rate 0.063% among 410,000; AID 1347071, 2019; yeast expressing A-beta42, growth rescue, OD600, 48 h; response scale: 0% DMSO, 100% iron-clioquinol control; Potency, µM (titrated, usually from 46.1 µM), hits mostly activators; also: nearly all actives have a fitted effect of over 55% in size
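Yeast A-beta toxicity model in growth medium with pinned compounds, 48 h at 30 C; growth read as absorbance at 600 nm. Normalized to FeCl3/clioquinol equimolar mix (positive) and DMSO (negative).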
TDP43 rescue – qHTS of TDP-43 Inhibitors. hit rate 1.8% among 410,000. Potency, µM (highest dose often 46.1 µM), inactives show at the top dose growth rescue (activation), most hits filed as activators. TDP-43 expressing yeast growth rescue, BacTiter-Glo, 24 h. AID 652104, 2013; also: % of control where 0% means no effect; nearly all actives have a fitted effect of over 50% in size
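Luminescence from BacTiter-Glo reports growth of TDP-43-expressing yeast after 24 hr at 30 deg C with compound. Cells were raffinose-pregrown to mid-log, then seeded in galactose medium at OD600=0.02.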
Active calls of the source: *; i = inactive; ? = inconclusive; . = no result shown; ! = not confirmed by another sample; [ ] = dose if it differs, or a comment. Calls follow the shape of the dose curve; as a rule, active = well fitted curve in the direction sought with a large enough effect; inconclusive = small, poorly fitted or top-dose-only effect, or another doubt; inactive = no such curve, though single readings can be large; an effect the other way counts as inactive or inconclusive. Potency is read from the fitted curve at half-maximal effect.

SMILES | aSyn rescue | FUS yeast rescue | Abeta yeast res | TDP43 rescue
Cc1cccc(-c2nc(CS(=O)CC(=O)NC3CCCC3)c(C)o2)c1 (stereo unspecified) | 5.6µM* | i | i | ?
N#CCSc1nc2c(cc1C#N)CCCC2 | 4% | . | i | ?
C/C(=N/Nc1cc(-c2ccccc2)nc(-c2ccccc2)n1)c1ccc(O)cc1 | -22% | . | i | ?
OC1COC(c2ccccc2)OC1C(O)C1OC(c2ccccc2)OCC1O (stereo unspecified) | 0% | i | i | -4%
O=[N+]([O-])c1nn(-c2ccc3c(c2)OCCO3)n(O)c1=NC1CCCC1 | 0% | i | i | 5µM*
Cc1nc(Nc2ccccc2)sc1C(=O)c1ccc(F)cc1 | 0% | i | i | 22µM*
O=C(O)c1ccccc1C(=O)N1N=C2/C(=C/c3cccc([N+](=O)[O-])c3)CCCC2C1c1cccc([N+](=O)[O-])c1 (stereo unspecified) | 1% | 25µM* | i | -13%
CCN=c1scc(C)n1/N=C/c1ccc(O)c(O)c1O | -7% | . | i | -12%
Cc1cc(SCc2cc(=O)n3ccsc3n2)nc2ccccc12 | 1% | i | i | 11µM*
O=C(c1ccc(Br)cc1)c1cc(-c2ccccn2)c(N2CCOCC2)s1 | 4% | i | i | ?
Cc1c(Cl)ccc2sc(N3CCN(C(=O)C4=COCCO4)CC3)nc12 | 8% | i | i | ?
Cc1c(C(=O)NCCCN2CCCC2=O)oc2ccccc12 | -2% | i | i | -14%
O=[N+]([O-])c1cc(/C=N/n2c(-c3cccnc3)n[nH]c2=S)ccc1Cl | -9% | i | i | 8%
Cc1ccc(-c2nnc(Nc3ccccc3)c3ccccc23)cc1S(=O)(=O)N1CCN(C)CC1 | . | i | i | ?
O=C(Nc1ccc2c(c1)OCO2)C1Cc2c(-c3ccc4c(c3)OCO4)ccnc2O1 (stereo unspecified) | 6% | i | i | 28µM*
O=C1Nc2ccc(S(=O)(=O)N(CCO)CCO)c3cccc1c23 | 0% | i | i | 2%
O=C(N/N=C/c1cc2c3c(c1O)CCCN3CCC2)c1ccccc1O | 22µM* | i | i | -35%
Cc1c(C2(O)CCCCC2)[nH]c2ccc(C(F)(F)F)cc12 | -62% | i | i | 3.5µM*
CCc1nc2c(OCc3ccc(Cl)cc3Cl)cccn2c1N(C)C(=O)c1ccccc1F | 0% | ? | i | 18µM*
CC(C)(C)c1cc(NS(=O)(=O)c2ccc(Br)s2)no1 | -15% | i | i | 22µM*
CCc1nc(SCC(=O)Nc2nc3c(s2)CCCC3)c2ccccc2n1 | -6% | i | i | 10µM*
CS(=O)(=O)N(Cc1nc(-c2ccc(F)cc2)no1)c1ccccc1Cl | 19% | i | i | 22µM*
Cc1oc(-c2cccc(Br)c2)nc1Cn1c(SCc2cccc(F)c2)nc2cccnc21 | . | i | ? | 28µM*
S=C1N(c2ccccc2)C(c2ccc(Br)cc2)N2CCCN12 (stereo unspecified) | 20% | i | i | 13µM*
CCN(CC)c1ccc2c(c1)OC(N)=C(C#N)C2c1cccnc1 (stereo unspecified) | 1% | i | i | 14%
SMILES | aSyn rescue | FUS yeast rescue | Abeta yeast res | TDP43 rescue
O=C(/C=N/O)Nc1ccc2sc3ccccc3c2c1 | 0% | i | i | 7.9µM*
O=C(c1cc(-c2ccccc2)on1)N1CCCc2ccccc21 | 0% | i | i | 30%
COc1ccc(CNc2ccncc2)c(OC)c1OC | 2% | i | i | .
N#Cc1ccc(NC(=S)/N=C(\N)c2ccccc2)cc1 | -21% | i | ? | 11µM*
COc1ccc(Cc2nnc(NC(=O)C3CC(=O)N(c4ccccc4C)C3)s2)cc1OC (stereo unspecified) | -3% | i | i | -2%
CCOc1ccccc1NC(=O)c1cccc2ccccc12 | -1% | i | i | 7.9µM*
c1ccc(Cc2ccc(OCCN3CCOCC3)cc2)cc1 | 6% | i | i | -24%
CCC(O)c1cc2c(cc1NC(=O)c1cccc(Br)c1)OCCO2 (stereo unspecified) | 8% | i | i | 13µM*
CC(=O)c1cccc(NC(=O)c2nc3ccccc3nc2N2CCCCC2)c1 | . | i | i | ?
CC(C)c1nnc(SCC(=O)NC2CCCCC2)n1C | -1% | i | i | -4%
CC(C)(C)c1cc(NC(=O)COC(=O)c2ccccc2)n(-c2ccccc2)n1 | 5% | i | i | ?
Cc1cc(C(=O)OCC(=O)NCc2ccc3c(c2)OCO3)c2ccccc2n1 | -2% | i | i | 0%[0.397 µM]
CC1(C)CC(CC(=O)O)(c2ccc(F)cc2)CCO1 (stereo unspecified) | 2% | i | i | 0%
CCN1C(C(=O)c2ccccc2)=C(OC(=O)COc2ccccc2)c2ccccc2S1(=O)=O | . | i | i | ?
CC(=O)N1CCCc2cc(S(=O)(=O)N3CCCC(C(=O)N4CCN(c5cc(C)ccc5C)CC4)C3)ccc21 (stereo unspecified) | 7% | 13µM*! | i | -8%
O=C(O)c1ccc(/C=C2\COc3ccccc3C2=O)cc1 | ? | i | i | 11µM*
COc1ccc(NC(=O)/C(Cl)=C(/Cl)S(=O)Cc2ccccc2)cn1 (stereo unspecified) | -80% | . | i | 3.5µM*
COc1cc(OC)cc(C(=O)OCC(=O)NC2CCCCCCC2)c1 | -6% | i | i | 13%
O=[N+]([O-])c1nn(-c2ccc3c(c2)OCCO3)n(O)c1=Nc1ccc(Cl)cc1 | -18% | i | i | 14%
COC(=O)CN1C(=O)c2cccc3cccc1c23 | -5% | i | i | -1%[1.82 µM]
Cc1ccc2[nH]c(=O)c3cc(C(=O)NCCCN4CCC(C)CC4)sc3c2c1 | . | i | i | 10%
O=C(C[n+]1ccccc1Cl)c1ccc2ccccc2c1 | 3% | . | . | .
Cc1ccc(NC(=O)CNC(=O)Cn2cnc3sc(C)c(C)c3c2=O)cc1F | ? | i | i | -12%
COC(=O)c1cccc(NC(=O)COc2cccc([N+](=O)[O-])c2)c1 | 0% | i | i | 11µM*
CCN(CC)c1ncnc2scc(C3COc4ccccc4O3)c12 (stereo unspecified) | 2% | i | i | 18µM*
SMILES | aSyn rescue | FUS yeast rescue | Abeta yeast res | TDP43 rescue
CSc1ccccc1NC(=O)CCS(=O)(=O)c1nc(-c2ccc3c(c2)OCO3)cc(C(F)(F)F)n1 | -4% | i | i | 11µM*
COc1ccc(N=Nc2nc3ccc(Br)cc3n2C)cc1 | -15% | i | i | 13µM*
Clc1ccc(OCCn2cnc(Cl)c2Cl)cc1 | 20% | i | ? | 11µM*
NS(=O)(=O)c1ccc(CCNC/C=C/c2ccccc2)cc1 | -1% | i | i | 0%
COc1ccc(N2CCN(C(=O)c3ccc(CS(=O)c4cccc(Cl)c4)o3)CC2)cc1 (stereo unspecified) | 5% | i | i | 14%
COc1cccc(-n2c(-c3ccc4[nH]c(C)c(C)c4c3)n[nH]c2=S)c1 | 4% | i | i | -8%[0.397 µM]
